Whole data set: some 1,000 compounds, median “thermal shift dTm” near 0.19, cut for the highest 2% near 1.7. For the sample, the highest values were picked, then their nearest neighbours and some compounds at random. Calls of active or inactive are those of the source.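 Rule for the calls: active = mean rise in melting temperature of at least 1 degC over same-plate control wells; inactive = below that, where a call was filed.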
These compounds were tested against Sulfhydryl oxidase 1 (Homo sapiens) (UniProt O00391) (assay: ligand-induced melting shift of human QSOX1 – biophysical, protein thermal shift, single concentration, QSOX1 inhibitor project, confirmation (AID 1347422;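 note: dTm is compound Tm minus mean Tm of DMSO-only wells on that plate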)). Conditions: recombinant hQSOX1 thermal shift, Sypro Orange, at 25 µM, stronger effect = higher value.
Sequence of Sulfhydryl oxidase 1 (Homo sapiens) (O00391 whole entry, looked up): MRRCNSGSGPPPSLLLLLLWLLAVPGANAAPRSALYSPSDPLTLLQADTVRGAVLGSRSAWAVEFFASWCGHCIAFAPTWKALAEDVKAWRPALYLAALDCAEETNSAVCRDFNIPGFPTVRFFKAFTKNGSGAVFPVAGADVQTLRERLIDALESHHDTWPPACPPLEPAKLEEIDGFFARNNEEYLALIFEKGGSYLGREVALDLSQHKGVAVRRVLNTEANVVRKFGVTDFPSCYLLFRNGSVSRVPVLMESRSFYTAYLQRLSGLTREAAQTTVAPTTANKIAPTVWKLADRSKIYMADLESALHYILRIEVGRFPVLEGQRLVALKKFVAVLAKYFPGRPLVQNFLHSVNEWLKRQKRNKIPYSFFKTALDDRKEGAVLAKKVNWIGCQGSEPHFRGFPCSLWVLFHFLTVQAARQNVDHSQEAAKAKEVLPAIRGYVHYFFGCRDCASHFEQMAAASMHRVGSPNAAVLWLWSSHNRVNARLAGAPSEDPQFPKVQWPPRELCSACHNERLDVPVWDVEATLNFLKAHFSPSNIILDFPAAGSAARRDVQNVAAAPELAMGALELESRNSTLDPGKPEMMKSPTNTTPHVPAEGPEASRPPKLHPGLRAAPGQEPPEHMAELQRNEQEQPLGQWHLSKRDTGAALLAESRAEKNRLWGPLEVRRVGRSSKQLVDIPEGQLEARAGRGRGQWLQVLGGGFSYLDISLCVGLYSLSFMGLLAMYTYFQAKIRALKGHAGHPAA

SMILES	thermal shift dTm
CCOc1ccc(Nc2nnc(C)s2)cc1	0.28 °C
CCOc1ccccc1C1C(C#N)=C(N)Oc2cc(N(C)C)ccc21 (stereo not given)	0.29 °C
CC(=O)Nc1cccc(NC(=O)c2cccc(NC(=O)c3ccco3)c2)c1	0.37 °C
CC1Oc2ccc(-c3csc(NC(=O)COc4ccc(Cl)cc4)n3)cc2NC1=O (stereo not given)	-0.1 °C (inactive)
COc1ccc2[nH]cc(CCNC(=O)c3ccc(OC(C)=O)cc3)c2c1	0.81 °C
OCc1ccc(OCc2ccc(F)cc2)c(Br)c1	0.58 °C
CC(=O)Nc1ccc(C(=O)CSc2ccc3ccccc3n2)cc1	1.22 °C (active)
O=C(Nc1cccc(Cl)c1)N1CCC(C(O)(c2ccccc2)c2ccccc2)CC1	0.21 °C
CC(NC(=O)c1ccc(-c2cc(Cl)ccc2Cl)o1)c1ccccc1 (stereo not given)	0.07 °C
O=c1c2ccccc2ncn1CCCOc1ccc2ccccc2c1Br	0.11 °C
COc1ccc(NC(=O)Nc2cccnc2)cc1	0.28 °C
CCCCC1=NN2C(=N)/C(=C/c3ccc(Cl)cc3Cl)C(=O)N=C2S1	0.11 °C
Cc1cc(C)nc(NS(=O)(=O)c2ccc(NC(=O)c3cccs3)cc2)n1	2.92 °C (active)
O=C(Nc1nccs1)c1ccccc1OCc1ccccc1	0.37 °C
CCc1sc(NC(=O)Cc2ccc(F)cc2)nc1-c1ccccc1	0.17 °C
COc1ccc(-c2csc(NC(=O)c3ccc(Cl)s3)n2)cc1	0.05 °C
CCOc1ccc2nc(NC(=O)CCCCC(=O)O)sc2c1	-0.04 °C (inactive)
Cc1nc(-c2cccc(NC(=O)c3cccc(F)c3)c2)cs1	3.41 °C (active)
O=C(CN(c1ccccc1F)S(=O)(=O)c1ccccc1)Nc1ccc(F)cc1F	-0.03 °C (inactive)
COc1cc(CO)cc(Cl)c1OCc1cccc2ccccc12	0.21 °C
CN(C(=O)Nc1ccc(F)cc1)c1ccccc1	-1.43 °C (inactive)
COc1cc(-c2cccc(-c3ccn[nH]3)c2)ccc1NC(C)=O	0.14 °C
COc1ccc(NC(=O)Nc2ccc(C(C)=O)cc2)c(C)c1	2.14 °C (active)
CCOc1ccc(C(=O)Nc2cccc(-c3csc(C)n3)c2)cc1	-0.65 °C (inactive)
O=C(Nc1ccc(Cl)cc1)Nc1ccc(S(=O)(=O)Nc2ncccn2)cc1	1.03 °C (active)
Cc1ccc2cccc(OCCCCOc3ccccc3I)c2n1	0.77 °C
CCCc1cc(C(=O)Nc2ccc3[nH]ncc3c2)cs1	2.61 °C (active)
Cc1ccc2ccc(C(Nc3ccccn3)c3ccc(Cl)cc3)c(O)c2n1 (stereo not given)	0.57 °C

SMILES	thermal shift dTm
Cc1ccc(NC(=O)Nc2ccc(Br)cc2)nc1	0.28 °C
COc1ccc(Cl)cc1Nc1nc(-c2ccccn2)cs1	0.1 °C
COc1ccc(S(=O)(=O)NC(C)C2C3CC4CC(C3)CC2C4)cc1 (stereo not given)	-0.18 °C (inactive)
Clc1cccc(-c2cn3ccccc3n2)c1	0.71 °C
CCOc1ccc(NC(=O)c2ccc(-c3csc(C)n3)cc2)cc1	0.15 °C
COc1ccc(Cl)cc1NC(=S)Nc1c(C)nn(Cc2c(F)cccc2Cl)c1C	0.81 °C
Cc1ccccc1NC(=S)NCCC(c1ccccc1)c1ccccc1	0.02 °C
O=C(c1ccncc1)c1ccc(NC(=O)c2cccs2)cc1	0.05 °C
O=C(Nc1cccc(Br)c1)C1C2C3CCC(C3)C12 (stereo not given)	0.21 °C
O=S(=O)(NCCSC1CCCCC1)c1ccc(Cl)cc1	0.11 °C
O=C(Nc1cccc(-c2noc(CCc3ccccc3)n2)c1)c1cccs1	0.1 °C
COc1ccc(NC(=O)CSCc2ccccc2C)cc1Cl	0.02 °C
O=C(CCC(=O)OCc1ccc(Br)cc1)Nc1cc(C(F)(F)F)ccc1Cl	0.17 °C
O=C(Nc1nc(-c2ccccc2)ns1)N1CCOc2ccc(Cl)cc2C1	0.23 °C
Cc1cc(OCCn2cc(C(=S)N3CCOCC3)c3ccccc32)ccc1Cl	0.02 °C
CCc1c(C(=O)Nc2ccc3[nH]ncc3c2)csc1C	0.29 °C
COc1ccc(NC(=O)Nc2cccc(Cn3cc(Cl)cn3)c2)cc1	2.14 °C (active)
NC(=O)c1ccc(NC(=O)C2CC2(c2ccccc2)c2ccccc2)cc1 (stereo not given)	0.19 °C
c1cc(NCc2ccc3c(c2)OCO3)cc(-c2nc3ccccc3[nH]2)c1	2.39 °C (active)
Cc1cccc(C(=O)Nc2cccc(-c3csc(C)n3)c2)c1	1.13 °C (active)
N#Cc1cccc(NC(=O)c2cc3ccccc3o2)c1	0.32 °C
COc1ccc2nc(NC(=O)c3ccc(C)o3)sc2c1	0.04 °C
O=S(=O)(c1cccs1)N1CCC(CO)(Cc2ccc(Cl)cc2)CC1	0.18 °C
CC(=O)Nc1cccc(C(=O)Nc2ccc(Cl)cc2)c1	-7.43 °C (inactive)
C=CCN1C(=O)C(c2c(C)[nH]c3ccccc23)(c2c(C)[nH]c3ccccc23)c2ccccc21	1.05 °C (active)
O=C(NC(=S)Nc1cccc(Cl)c1N1CCOCC1)c1cccs1	-0.04 °C (inactive)
O=C(Nc1cccc(NC(=O)c2ccco2)c1)c1cccc(F)c1	1.39 °C (active)

— PubChem BioAssay AID1347422 (Sanford-Burnham Center for Chemical Genomics, 2020)
